Laboratory results: PubChem BioAssay AID463173 (ICCB-Longwood Screening Facility, Harvard Medical School, 2010)
Among all 52,000 compounds or so, about 4,300 (8.3%) were called active. Rule as the data show it: active = survival mostly below about 52% (no sharp cut-off); inactive = mostly above about 56%. This excerpt belongs to a sample that is enriched for actives.

test system: DeltatarO mutant; assay: growth inhibition of S. aureus wild type versus tarO mutant, primary screen, teichoic acid synthesis inhibitors, RN4220, OD600 (AID 463173); conditions: OD600, 18 h, hits give low values, concentration not given here

SMILES	survival
OC1(c2ccc(F)cc2)CC2CCC(C1)N2Cc1nnnn1C1CCCCC1 (centres undefined)	97% (inactive)
CCN(CC)C(=O)c1ccc(NC(=O)CCn2nc(-c3ccc(Cl)cc3)c3ccccc3c2=O)cc1	47% (active)
O=C(COc1ccccc1Cl)N1CCN(CCc2ccccn2)CC1	110% (inactive)
Cc1ccc(Cn2cccc(C(=O)Nc3ccc4c(c3)OCCO4)c2=O)cc1	83% (inactive)
Nc1c(C(=O)Nc2ccc(F)c(Cl)c2)sc2nc3c(cc12)N1CCC3CC1	65% (inactive)
COc1ccc2c(c1OC)C(=O)OC2C1c2cc3c(cc2CCN1C)OCO3 (centres undefined)	69% (inactive)
Cc1ccc(-n2nc(C)c3c2NC(=O)CSC3c2ccc(O)cc2)cc1Cl (centres undefined)	73% (inactive)
O=C1NC(=S)NC(=O)C1C1CCCCC1	74% (inactive)
CCOc1ccc(CN(CCc2ccc3c(c2)OCO3)Cc2cc(OC)ccc2O)cc1	62% (inactive)
Cc1ccc(-c2nn3c(=O)cc(CN4CCN(C(=O)COc5ccc(C)c(C)c5)CC4)nc3s2)cc1	81% (inactive)
CCCCC12CN3CC(C)(CN(C1)C3c1ccccn1)C2=O (centres undefined)	79% (inactive)
Cc1ccc(-n2c(/C=C/c3ccccc3)nc3ccccc3c2=O)cc1Cl	68% (inactive)
CCCCn1c(=O)c(C(=O)NC)c(O)c2ccccc21	99% (inactive)
Cc1ccnc(NS(=O)(=O)c2ccc(N=Cc3c(O)n(C)c(=O)n(C)c3=O)cc2)n1	93% (inactive)
CSc1ccc(C(c2c(O)c3ccccc3oc2=O)c2c(C)n(C)n(-c3ccccc3)c2=O)cc1 (centres undefined)	128% (inactive)
COc1ccccc1CN1CCN(C(=O)COc2cccc(C)c2)CC1	162% (inactive)
Cc1ccccc1-n1nc(C)c2c1NC(=O)CSC2c1ccc(Cl)cc1 (centres undefined)	21% (active)
Cc1ccccc1-n1c(/C=C/c2ccc(O)cc2)nc2ccccc2c1=O	35% (active)
CCN(CC)c1ccc(C=C(C#N)C#N)cc1	91% (inactive)
O=S1(=O)N(Cc2ccccc2Cl)CCCN1Cc1ccccc1Cl	10% (active)
CCOC(=O)CC1=C(C(=O)OCC)C2(C(=O)N(C)c3ccccc32)C(C#N)=C(N)O1 (centres undefined)	0% (active)
Cc1ccc(OCC(=O)N2CCN(Cc3ccc(F)cc3)CC2)cc1	156% (inactive)
CCN(CC)C(=O)c1ccc(NC(=O)CCn2nc(-c3ccc(C)cc3)c3ccccc3c2=O)cc1	61% (inactive)
N#Cc1cc2c(nc1SCC(=O)Nc1ccc(C(F)(F)F)cc1)C1CCN2CC1	8% (active)
O=S1(=O)CC2(N3CCOCC3)CCCCC21 (centres undefined)	84% (inactive)
COc1ccc(C(=O)Nc2ccc(Cl)cc2C(=O)c2ccccc2)c(OC)c1	2% (active)
O=C(Nc1ccc(F)c([N+](=O)[O-])c1)c1cccn(Cc2ccccc2)c1=O	115% (inactive)
N#CC(C#N)=Cc1ccc(Sc2ccccc2)o1	72% (inactive)
CCC(C(=O)Nc1ccccc1F)N1C(=O)CN=C(c2ccccc2)c2ccccc21 (centres undefined)	84% (inactive)
